Hits are enriched below; roughly 4% of the tested compounds scored in any of these assays.
GDH-TPI counter – inhibits GDH-TPI coupling enzymes, artifact for Mtb FBA screen. GDH-TPI coupled enzyme counterscreen, NADH absorbance. inhibition, % at 4.8 µM. actives 1.2% (n = 360,000). AID 588335; in the data active = inhibition above about 30%;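 also: 0% = DMSO wells and 100% = wells lacking the enzyme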
Mtb bLac sens – beta-lactam sensitization of Mtb H37Rv; actives 0.27% (n = 330,000); M. tuberculosis H37Rv growth with meropenem, percent inhibition; inhibition, % at 25 µM; call rule not given here;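 also: growth measured after seven days incubation then overnight dye step; 0% = bacteria only wells and 100% = bacteria with antibiotic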
FBA Mtb inh – inhibitors of M. tuberculosis fructose-bisphosphate aldolase. P9WQA3. purified M. tuberculosis FBA, fluorescence read-out. inhibition, % at 1 µM. actives 2.3% (n = 360,000). AID 588726; in the data active = inhibition above about 27%;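 also: 0% = vehicle and 100% = reference inhibitor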
Target sequence (P9WQA3 whole entry, looked up): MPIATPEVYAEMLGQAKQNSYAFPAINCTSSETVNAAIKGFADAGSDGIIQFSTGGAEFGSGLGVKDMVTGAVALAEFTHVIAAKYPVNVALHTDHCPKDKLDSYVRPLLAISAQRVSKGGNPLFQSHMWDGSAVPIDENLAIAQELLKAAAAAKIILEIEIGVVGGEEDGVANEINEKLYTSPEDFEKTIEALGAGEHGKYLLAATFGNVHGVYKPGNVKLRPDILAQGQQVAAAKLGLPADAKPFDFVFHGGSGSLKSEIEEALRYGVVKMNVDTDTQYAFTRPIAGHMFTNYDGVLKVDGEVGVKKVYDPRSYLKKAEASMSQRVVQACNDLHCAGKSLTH
RecA splice inh – inhibitors of M. tuberculosis RecA intein splicing; cell-free RecA intein splicing, fluorescence; actives 0.75% (n = 290,000); P9WHJ3; inhibition, % (no concentration beside the values); in the data active = inhibition above about 30%;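 also: 0% = vehicle wells and 100% = reference inhibitor control wells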
Mtb UGM inh – inhibitors of M. tuberculosis UDP-galactopyranose mutase; AID 504406; actives 0.06% (n = 320,000); purified UGM, fluorescence polarization probe displacement; inhibition, % at 10 µM; in the data active = inhibition above about 10%, passing the limit was not always enough
Rv3671c protease – Rv3671c (M. tuberculosis) protease inhibition. inhibition, % at 5.96 µM. P9WHR9. AID 2606. actives 0.048% (n = 320,000); in the data active = inhibition above about 38%;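 also: extracellular domain of Rv3671c used as enzyme; 0% = enzyme with DMSO and 100% = no enzyme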
* marks the source's active call; other numbers are inactive results.

What do the screens show for `N/C(=N\N=C\c1ccc(O)c(O)c1)c1nonc1N`?
GDH-TPI counter: 41.2*; Mtb bLac sens: 1.5; FBA Mtb inh: -2.3; RecA splice inh: -4.2; Mtb UGM inh: -0.5; Rv3671c protease: 30.2

Results for COC(=O)C1=C(N)Oc2cc(C)n(CC3CCCO3)c(=O)c2C1c1ccccc1OC (stereo unspecified) ?
GDH-TPI counter: 5.1; Mtb bLac sens: 0.6; FBA Mtb inh: 2.3; RecA splice inh: -0.8; Mtb UGM inh: -0.1; Rv3671c protease: -6.6

How did O=C(Nc1nc2ccccc2n1CCN1CCOCC1)c1cn(-c2ccccc2)nc1-c1ccccc1 do in these assays?
GDH-TPI counter: 42.1*; Mtb bLac sens: 0.8; FBA Mtb inh: 1.2; RecA splice inh: 18.8; Mtb UGM inh: -0.5; Rv3671c protease: -25.7

What do the screens show for `COc1ccc(/C=C/C(=O)Nc2ccccc2C(=O)NCC(c2ccc(OC)cc2)N(C)C)cc1` (stereo unspecified)?
GDH-TPI counter: 15.7; Mtb bLac sens: 9.2; FBA Mtb inh: -4.6; RecA splice inh: 3.8; Mtb UGM inh: -0.2; Rv3671c protease: 3.0

What do the screens show for `Cc1nc2ccc(NS(=O)(=O)c3cccc([N+](=O)[O-])c3)cc2s1`?
GDH-TPI counter: 0.4; Mtb bLac sens: -1.9; FBA Mtb inh: -1.9; Mtb UGM inh: 1.3; Rv3671c protease: 3.8

Results for Cc1cc(C)c(S(=O)(=O)Nc2ccc(C(=O)O)cc2)cc1S(=O)(=O)Nc1ccc(C(=O)O)cc1 ?
GDH-TPI counter: 4.8; Mtb bLac sens: 4.6; FBA Mtb inh: -0.8; RecA splice inh: -0.7; Mtb UGM inh: 11.3*; Rv3671c protease: -6.0

Results for COc1cc(S(=O)(=O)n2ccc(C)n2)c(C)cc1C ?
GDH-TPI counter: 8.4; FBA Mtb inh: -0.2

Results for CC1(C)CC(=O)C(C=Nc2ccc3[nH]ncc3c2)=C(O)C1 ?
GDH-TPI counter: 35.9*; Mtb bLac sens: 7.6; FBA Mtb inh: 7.4; RecA splice inh: 10.9; Mtb UGM inh: -1.4; Rv3671c protease: -3.8

What do the screens show for `CCN(CC)Cc1c(O)ccc2c(=O)c(-c3ccc(Cl)cc3)coc12`?
GDH-TPI counter: 23.9; Mtb bLac sens: -1.1; FBA Mtb inh: 43.3*; RecA splice inh: -0.9; Mtb UGM inh: 1.4; Rv3671c protease: 3.0

What do the screens show for `O=C(O)CCC(=O)Nc1ccc(-c2nc3ccc(C(=O)c4ccccc4)cc3[nH]2)cc1`?
GDH-TPI counter: 38.4*; Mtb bLac sens: -1.9; FBA Mtb inh: 0.7; RecA splice inh: -0.9; Mtb UGM inh: 3.7; Rv3671c protease: -20.2

How did CC1S/C(=N/N=C/c2cccs2)NC1=O (stereo unspecified) do in these assays?
GDH-TPI counter: 42.3*; Mtb bLac sens: 21.6; FBA Mtb inh: 0.3; RecA splice inh: -0.4; Mtb UGM inh: -0.4; Rv3671c protease: 1.3

Results for N#CC(c1ccc(O)cc1)N1CCOCC1 (stereo unspecified) ?
GDH-TPI counter: 31.2*; Mtb bLac sens: 3.5; FBA Mtb inh: -1.5; RecA splice inh: -1.6; Mtb UGM inh: 1.4; Rv3671c protease: -0.7

Results for O=C(N/N=C/c1ccncc1)c1cc2c(ccc3ccccc32)o1 ?
GDH-TPI counter: 46.7*; Mtb bLac sens: 32.3; FBA Mtb inh: 3.2; RecA splice inh: -3.7; Mtb UGM inh: -0.6; Rv3671c protease: -15.5

What do the screens show for `Cc1ccccc1S(=O)(=O)c1c(C)cc(-c2ccccc2)[nH]c1=O`?
GDH-TPI counter: 19.3; Mtb bLac sens: -7.5; FBA Mtb inh: 76.3*; RecA splice inh: -0.2; Mtb UGM inh: 4.3; Rv3671c protease: -0.5

Results for COC(=O)Cc1cc(=O)oc2cc(O)ccc12 ?
GDH-TPI counter: 13.2; Mtb bLac sens: -0.6; FBA Mtb inh: active; RecA splice inh: -298.3; Mtb UGM inh: -0.5; Rv3671c protease: 11.8

What do the screens show for `O=C1CC(c2ccccc2)=NN1c1nc(-c2ccccc2)cs1`?
GDH-TPI counter: 4.2; Mtb bLac sens: 2.1; FBA Mtb inh: -2.8; RecA splice inh: -0.2; Mtb UGM inh: -0.6; Rv3671c protease: 4.2

Results for Cc1cccc(N(CC(=O)N/N=C/c2cc([N+](=O)[O-])ccc2Cl)S(C)(=O)=O)c1C ?
GDH-TPI counter: 9.1; Mtb bLac sens: 7.6; FBA Mtb inh: 34.0*; RecA splice inh: 2.6; Rv3671c protease: 0.1

Results for Nc1c(C(=O)NCCN2CCOCC2)c2nc3ccccc3nc2n1CCc1ccccc1F ?
GDH-TPI counter: 26.9; Mtb bLac sens: 63.9; FBA Mtb inh: 124.3*; RecA splice inh: -75.5; Mtb UGM inh: -2.7; Rv3671c protease: -1.2

Results for Cc1ccccc1N=CC1=C(O)c2ccccc2C1=O ?
GDH-TPI counter: 46.3*; Mtb bLac sens: 8.5; FBA Mtb inh: -3.7; RecA splice inh: -1.4; Mtb UGM inh: -3.8; Rv3671c protease: -0.9

Results for C[C@@H]1CN([C@@H](C)CO)C(=O)c2cc(Br)cnc2O[C@H]1CN(C)C(=O)c1ccc2c(c1)OCO2 ?
GDH-TPI counter: 1.4; FBA Mtb inh: -1.6

How did Cc1ccc(/C=N/N=C2/NC(=O)C(CC(=O)Nc3ccccc3)S2)o1 (stereo unspecified) do in these assays?
GDH-TPI counter: 29.8; Mtb bLac sens: 2.4; FBA Mtb inh: -1.3; RecA splice inh: 0.0; Mtb UGM inh: -2.7; Rv3671c protease: 4.1

What do the screens show for `CCc1nc2ccc(C(=O)Nc3cccc(OCC(=O)N(C)C)c3)cn2c1N(CC)CCOC`?
GDH-TPI counter: 12.5; FBA Mtb inh: -0.1

Results for O=C(/C=C/c1ccccc1)c1c[nH]c2ccccc12 ?
GDH-TPI counter: 23.4; Mtb bLac sens: 0.0; FBA Mtb inh: -4.0; Mtb UGM inh: -1.2; Rv3671c protease: 1.3

Results for COc1ccc(S(=O)(=O)Oc2ccccc2C(N)=O)cc1 ?
GDH-TPI counter: 2.1; FBA Mtb inh: 3.1

How did CCOc1ccc(S(=O)(=O)c2cn(C)c3cc(OC)c(OC)cc3c2=O)cc1 do in these assays?
GDH-TPI counter: 10.2; Mtb bLac sens: inconclusive; FBA Mtb inh: 2.1; RecA splice inh: -3.0; Mtb UGM inh: -1.7; Rv3671c protease: 6.1

What do the screens show for `COc1cc(/C=C(\C#N)C(=O)NCc2ccccc2)ccc1OCc1ccc(C(=O)O)cc1`?
GDH-TPI counter: 59.3*; Mtb bLac sens: 39.6; FBA Mtb inh: -5.1; RecA splice inh: 1.3; Mtb UGM inh: 2.5; Rv3671c protease: -11.2

How did Cc1c2n(c3ccccc13)CC/C2=N\O do in these assays?
GDH-TPI counter: 0.7; Mtb bLac sens: 4.2; FBA Mtb inh: 2.0; RecA splice inh: 0.0; Mtb UGM inh: 0.0; Rv3671c protease: -4.0

How did O=C(N/N=C/C=C\c1ccco1)c1cccnc1 do in these assays?
GDH-TPI counter: 32.7*; Mtb bLac sens: 1.4; FBA Mtb inh: -2.8; RecA splice inh: 3.1; Mtb UGM inh: -1.2; Rv3671c protease: -4.1

How did Cc1[nH][nH]c(=O)c1C(c1ccc(-c2ccc(Cl)c(C(=O)O)c2)o1)c1c(C)[nH][nH]c1=O do in these assays?
GDH-TPI counter: -3.8; FBA Mtb inh: -4.7

Results for CCCCc1cc(=O)oc2cc(OCC(=O)N[C@@H](Cc3ccccc3)C(=O)O)ccc12 ?
GDH-TPI counter: 18.6; Mtb bLac sens: 4.5; FBA Mtb inh: 18.9; RecA splice inh: 0.5; Mtb UGM inh: -0.4; Rv3671c protease: 1.9
